Screening results (PubChem)
Compounds with a hit are over-represented: about 8.1% of the library has one in this group of screens.
NOMO-1 viab: NOMO-1 AML cell viability reduction, primary screen, STK33 inhibitor project, CellTiter-Glo luminescence | AID 2330, 2010 | inhibition, % (test concentration not listed) | 37,000 tested, 7.5% active | NOMO-1 AML viability, 72 h; in the data active = inhibition above about 80%; inconclusive = no clear call, values can overlap the other calls
Shh pathway inh: Hedgehog pathway signaling inhibitors, primary screen, luminescence, Shh-LIGHT2 cells, Gli-luciferase; AID 2313, 2010; inhibition, % (test concentration not listed); Shh-LIGHT2 Gli-luciferase reporter, 30 h; 22,000 tested, 2.1% active;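 active = mean inhibition across valid replicates above about 65%, limit read from the data; inconclusive = mean under the limit, yet half or more replicates past it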;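 also: pathway switched on by Shh-conditioned medium diluted 1 in 25 in low serum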
MITF inh: inhibitors of MITF, primary screen, MITF inhibitor project, cell-based, luminescence. inhibition, % (no concentration beside the values). 37,000 tested, 0.28% active. TRPM1 promoter luciferase, 24 h; in the data active = inhibition above about 85%; inconclusive = no clear call, values can overlap the other calls; inactive = below about 68%;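 also: human melanocyte line stably carrying TRPM1 promoter luciferase reporter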
Numbers without * were called inactive; ? = inconclusive; . = no result given; ! = not confirmed by another sample.

SMILES	NOMO-1 viab	Shh pathway inh	MITF inh
CC(C)OC(=O)Nc1cccc(Cl)c1	-1.4	-28.1	-48.9
C=CC1C[N+]2([O-])CCC1CC2C(O)c1ccnc2ccc(OC)cc12 (stereo not given)	.	-37.3	.
COC(=O)[C@H]1O[C@@H]2C[C@H]3OC(n4cnc5c(N)ncnc54)[C@H](OC)[C@H]3O[C@@]2(O)[C@@H](O)[C@@H]1O (stereo not given in full)	10.1	-7.4	8.7
COc1cc([C@@H]2c3cc4c(cc3[C@@H](O)C3COC(=O)C32)OCO4)cc(OC)c1O (stereo not given in full)	101.7*	90.3*	43.6
CC(C)=CCc1c(O)cc2c(c1O)C(=O)CC(c1ccc(O)cc1)O2 (stereo not given)	27.5	30.3	16.8
C[C@]12C=CC(=O)C=C1CCC1C2CC[C@]2(C)C(=O)CCC12 (stereo not given in full)	-17.2	-25.4	-12.4
CCOC(=O)c1c(C)n(C(C)C)c2ccc(OC(=O)c3ccccc3)cc12	5.4	-14.4	12.0
C=C1[C@@H](C)[C@H]2[C@H](Cc3ccccc3)NC(=O)[C@]23[C@H](OC(C)=O)C=C[C@](C)(O)C(=O)[C@@H](C)C/C=C/[C@H]3[C@@H]1O	113.8*	72.9*	57.1
c1ccc(CCCN2CCN(CCOC(c3ccccc3)c3ccccc3)CC2)cc1	104.4*	86.4*	20.5
Cc1ccc(NC(=O)c2cc(C)n(C(C)(C)C)n2)cc1	5.8	-181.7	-25.0
Cc1cc(O)cc2oc(=O)c3c(O)cc(O)cc3c12	42.2	-12.1	-40.8
O=C(O)CCCc1ccc(N(CCCl)CCCl)cc1	110.2*	9.6	-7.4
O=C1CSC(c2ccccc2Cl)c2cc(Cl)ccc2N1 (stereo not given)	49.6	48.0	23.4
COc1ccc2c(c1OC)C(=O)O[C@@H]2[C@@H]1c2cc3c(cc2CCN1C)OCO3	-26.9	-2.3	-9.2
COc1ccc([C@H]2Oc3c(I)c(OC)cc(OC)c3C[C@@H]2O)cc1OC	21.7	28.5	7.2
c1cncc([C@H]2CCCCN2)c1	-5.5	4.2	0.5
C=C(C)c1cc2cc(C(C)=O)c(O)cc2o1	65.8	-58.5	-0.8
COC(=O)CC1=C(C(=O)OC)C2(C(=O)Nc3ccccc32)C(C(=O)OC)=C(N)O1 (stereo not given)	15.6	-3.6	8.7
CC(C)(O)CCC(=O)[C@](C)(O)[C@H]1[C@H](O)C[C@@]2(C)[C@@H]3CC=C4C(C=C(O[C@@H]5O[C@H](CO)[C@@H](O)[C@H](O)[C@H]5O)C(=O)C4(C)C)[C@]3(C)C(=O)C[C@]12C (stereo not given in full)	-10.1	-5.1	7.6
CCCCSP(=O)(SCCCC)SCCCC	-12.0	7.8	1.8
O=C1NC(=O)C(=C/C=C/c2ccccc2)C(=O)N1	112.6*	?	87.2*
N[C@@H](Cc1ccc(N(CCCl)CCCl)cc1)C(=O)O	111.5*	23.4	13.1
CC1(C)C2CC(=O)[C@]3(C)C(CC[C@@]4(C)[C@H](c5ccoc5)OC(=O)C5OC543)[C@@]2(C)[C@@H](O)C[C@H]1O (stereo not given in full)	-8.2	-38.2	-10.4
CCN1C[C@]2(COC)CC[C@H](O)[C@]34C1[C@H](C[C@H]23)[C@@]1(O)C[C@H](OC)[C@H]2C[C@@H]4[C@@H]1[C@H]2OC(C)=O	7.3	-47.2	-1.0
CC1C/C=C/C2C3OC3(C)C(C)C3C(Cc4ccccc4)NC(=O)C23OC(=O)O/C=C/C(C)(O)C1=O (stereo not given)	93.5*	44.1	40.9
SMILES	NOMO-1 viab	Shh pathway inh	MITF inh
c1ccc2sc(C3(N4CCCCC4)CCCCC3)cc2c1	58.2	10.2	-10.1
CCOc1ccc(CN(CCc2ccc3c(c2)OCO3)Cc2ccccc2)cc1	41.2	.	-15.8
O=c1c2ccccc2[nH]c(=S)n1-c1cc(C(F)(F)F)cc(C(F)(F)F)c1	3.9	18.4	9.3
CC(C)c1cc2c(cc1O)[C@@]1(C)CCCC(C)(C)[C@@H]1CC2O (stereo not given in full)	94.4*	-35.6	37.7
COC(=O)c1ccc(OP2(=O)COc3ccccc3OC2)cc1	5.6	-12.4	-2.8
O=C(Nc1ccc2c(C(F)(F)F)cc(=O)oc2c1)c1cc(Cl)cc(Cl)c1	121.7*	-22.8	7.7
COc1ccc(CC2c3cc(OC)c(OC)cc3CCN2C)cc1OC (stereo not given)	7.1	-55.2	-14.7
O=C1CCCC2C3CC(CN12)[C@@H]1CCCCN1C3 (stereo not given in full)	-22.8	3.4	-2.0
CC(C)C12CN3CCN(CC(C3)/C1=N/N)C2	-9.8	-23.9	-10.2
NCC(CS(=O)(=O)O)c1ccc(Cl)cc1 (stereo not given)	-5.3	12.2	-8.3
CCOC(=O)CN1C(=O)CC(C[C@@H](O)C2C[C@@H](C)C[C@H](C)C2=O)CC1=O (stereo not given in full)	-9.7	-10.2	-7.9
c1cncc(C2Nc3ccccc3-n3cccc32)c1 (stereo not given)	72.4	-41.3	-31.2
C=C1C(=O)O[C@@H]2/C=C(/C)CC/C=C(/C)C[C@@H](OC(=O)/C(=C/CO)CO)C12 (stereo not given in full)	119.4*	32.2	39.1
CC1(C)CC(=O)C2=C(C1)OC(N)=C(C(=O)OC(C)(C)C)C21C(=O)Nc2ccccc21 (stereo not given)	15.2	-32.2	3.9
